High-throughput results deposited in PubChem BioAssay by several laboratories.
Hits are enriched below; roughly 1.5% of the tested compounds scored in any of these assays.
NRP1-CendR mod – modulators of CendR peptide binding to human neuropilin-1; O14786; FAM-RPARPAR peptide binding to NRP-1, fluorescence polarization; inhibition, % at 25 µM; actives 0.85% (n = 360,000); AID 602438;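 active = inhibition or corrected inhibition above about 18%, plus a signal ratio from 0.5 to 1.5, limit read from the data, passing the limit was not always enough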
Target sequence (O14786 whole entry, looked up): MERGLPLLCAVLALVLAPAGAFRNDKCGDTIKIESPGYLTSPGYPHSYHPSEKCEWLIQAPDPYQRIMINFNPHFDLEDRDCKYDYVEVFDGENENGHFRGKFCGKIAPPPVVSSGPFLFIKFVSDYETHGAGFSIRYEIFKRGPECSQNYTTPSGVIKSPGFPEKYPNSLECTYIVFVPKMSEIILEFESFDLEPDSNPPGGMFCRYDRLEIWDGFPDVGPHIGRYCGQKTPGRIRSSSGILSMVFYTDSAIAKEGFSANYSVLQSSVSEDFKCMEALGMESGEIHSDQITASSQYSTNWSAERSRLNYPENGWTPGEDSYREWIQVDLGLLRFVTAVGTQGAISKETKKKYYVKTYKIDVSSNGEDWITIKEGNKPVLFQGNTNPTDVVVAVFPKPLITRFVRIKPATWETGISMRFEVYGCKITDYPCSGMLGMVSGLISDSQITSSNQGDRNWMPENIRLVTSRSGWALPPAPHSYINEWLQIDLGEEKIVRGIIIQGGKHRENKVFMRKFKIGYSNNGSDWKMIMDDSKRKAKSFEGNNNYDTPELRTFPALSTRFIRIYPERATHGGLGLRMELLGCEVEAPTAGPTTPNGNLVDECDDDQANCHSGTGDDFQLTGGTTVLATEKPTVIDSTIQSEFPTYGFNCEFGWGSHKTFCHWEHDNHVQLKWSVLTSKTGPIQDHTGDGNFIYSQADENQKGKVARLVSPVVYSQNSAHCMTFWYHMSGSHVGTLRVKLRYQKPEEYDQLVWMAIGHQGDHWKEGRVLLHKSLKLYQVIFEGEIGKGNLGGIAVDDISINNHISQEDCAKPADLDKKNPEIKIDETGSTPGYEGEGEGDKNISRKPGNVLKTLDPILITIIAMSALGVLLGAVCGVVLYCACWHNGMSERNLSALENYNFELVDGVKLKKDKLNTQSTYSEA
N-glyco inh – blocks N-linked glycosylation in D54 reporter cells; reporter increase, % at 12.5 µM; actives 0.23% (n = 360,000); D54 ERlucT glycosylation luciferase reporter, 24 h; percent of 100 nM tunicamycin response;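 active = mean luciferase reporter signal, scaled so untreated is 0 and the glycosylation-blocking control 100, at or above a set limit in every replicate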;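 also: luciferase carries N-glycosylation sites so blocking glycosylation raises the light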
RAD52 inh – RAD52 (human) annealing inhibition; P43351; recombinant RAD52 DNA annealing, FRET fluorescence; inhibition, % at 18.7 µM; actives 0.46% (n = 360,000); AID 651710;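 active = every replicate showing at least 50% inhibition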
DNA FID counter – counter-screen for HCV NS3 helicase inhibitors: DNA intercalator displacement; DNA fluorescent intercalator displacement, fluorescence; inhibition, % at 7.9 µM; actives 0.17% (n = 290,000); AID 1845; in the data active = inhibition above about 37%;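 also: higher means more ethidium bromide displaced from hairpin DNA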
miR122 inh – blocks miR-122 activity in Huh7 sensor cells. Huh7 miR-122 Renilla luciferase sensor, 48 h; neutral wells = 0, positive control = 100. activation (reporter increase), % at 12.5 µM. actives 0.3% (n = 340,000). AID 602342;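 active = mean replicate activation score at least 90 and every replicate individually at or above 90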;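 also: higher luciferase means less miR-122 activity so hits act as miR-122 inhibitors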
RAD54 branch – inhibitors of human RAD54 branch migration | actives 0.14% (n = 360,000) | AID 602329 | Q92698 | RAD54 Holliday junction branch migration, FAM/BHQ fluorescence | inhibition, % at 10.4 µM;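 active = mean normalized replicate activity at least 40 and at least half of replicates scoring 40 or more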;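 also: inhibitors cause a drop in the FAM fluorescence signal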
Of the large screens only hits and unclear results are named; the others gave an inactive call.

Cc1c(N=C2C=CC(=O)c3ccccc32)c(=O)n(-c2ccccc2)n1C	NRP1-CendR mod 38 (no result: miR122 inh, RAD54 branch)
COc1ccc(S(=O)(=O)NC(C)C(=O)Nc2ccc3c(c2)OCO3)cc1OC (configuration not stated)	NRP1-CendR mod 17
O=C(N[C@H]1C=C[C@H](CC(=O)N2CCc3ccccc3C2)O[C@H]1CO)C1CCOCC1	none (no result: NRP1-CendR mod, N-glyco inh, DNA FID counter, miR122 inh, RAD54 branch)
C#CCOCCOCCOCCNc1nc(N2CCN(C(=O)CCCCCCCCCCNC(=O)Cn3cc(CCCCCN)nn3)CC2)nc(N2CCN(C(=O)CCCCCCCCCCNC(=O)[C@@H](CCC(=O)O)n3cc(CCCCCN)nn3)CC2)n1	NRP1-CendR mod 20.7 (no result: RAD52 inh, DNA FID counter)
CN(C)CCOc1ncnc2c1oc1ccccc12	none (no result: RAD52 inh)
C[C@@H]1CN([C@H](C)CO)C(=O)c2cc(NC(=O)Cn3cnnn3)ccc2O[C@H]1CN(C)S(C)(=O)=O	none (no result: NRP1-CendR mod, N-glyco inh, DNA FID counter)
CCOc1ccc(CN2CCC(n3nccc3NC(=O)CCCc3ccccc3)CC2)cc1	DNA FID counter 38.2
CN(C)C(=O)[C@H]1[C@H](CO)[C@H]2Cn3c(ccc(C4=CCCCC4)c3=O)[C@@H]1N2C	RAD52 inh 63 (no result: NRP1-CendR mod, N-glyco inh, DNA FID counter)
Cc1ccccc1S(=O)(=O)N1CCCCN2[C@H](CO)[C@H](c3ccc(C#CCN(C)C)cc3)[C@@H]2C1	none (no result: NRP1-CendR mod, N-glyco inh, DNA FID counter)
CN(C)c1ccc(CNC(=O)/C=C/[C@H]2O[C@@H](n3cnc4c(NC(=O)c5ccccc5)ncnc43)[C@H](O)[C@@H]2O)cc1	none (no result: DNA FID counter)
CCOc1ccc2nc(NCCCNS(=O)(=O)c3ccc(C)cc3)c(C#N)cc2c1	none (no result: RAD54 branch)
CC=Cc1ccc2n(c1=O)C[C@H]1[C@H](CO)[C@@H](C(=O)NCCC)N(CC3CCCC3)[C@@H]21 (mixture of isomers)	RAD52 inh 99.1 (no result: NRP1-CendR mod, N-glyco inh, DNA FID counter)
CN1C(=O)c2cc(NS(=O)(=O)c3cccc(F)c3)ccc2OC[C@H]2O[C@H](CC(=O)NCCN3CCCCC3)CC[C@H]21	none (no result: NRP1-CendR mod, N-glyco inh, DNA FID counter)
CCCNC(=O)C1(C)CCN(Cc2cc(C(F)(F)F)ccc2Cl)C1 (configuration not stated)	NRP1-CendR mod 22 (no result: DNA FID counter)
CC(C)c1ccc(CNc2ccc([N+](=O)[O-])cn2)cc1	none (no result: RAD54 branch)
C[C@H]1CN([C@@H](C)CO)C(=O)c2cc(-c3ccc(F)cc3)cnc2O[C@@H]1CN(C)C(=O)Cc1ccccc1	none (no result: NRP1-CendR mod, N-glyco inh, DNA FID counter)
C[C@H](CO)N1C[C@H](C)[C@@H](CN(C)C(=O)Nc2ccc(C(F)(F)F)cc2)Oc2ccc(NC(=O)C3CCCCC3)cc2CC1=O	none (no result: NRP1-CendR mod, N-glyco inh, DNA FID counter)
CO[C@@H]1CN(C)C(=O)c2ccc(NC(=O)C3CC3)cc2OC[C@H](C)N(C(=O)CN(C)C)C[C@@H]1C	none (no result: NRP1-CendR mod, N-glyco inh, DNA FID counter, miR122 inh)
C[C@@H]1CN([C@H](C)CO)C(=O)c2cc(NC(=O)Nc3cccc4ccccc34)ccc2O[C@@H](C)CCCCO[C@@H]1CN(C)CC1CCCCC1	none (no result: NRP1-CendR mod, N-glyco inh, DNA FID counter)
Cc1ccc2oc(=O)c3cc(C(=O)NCCCN4CC(C)CC(C)C4)sc3c2c1 (configuration not stated)	none
Oc1ccc2oc3c(c2c1)CCCC3	NRP1-CendR mod 28 (no result: RAD52 inh, RAD54 branch)
Cc1ccc(-n2nnc(-c3nccs3)n2)cc1	miR122 inh 99.6
C[C@@H]1CN([C@@H](C)CO)C(=O)c2cc(NC(=O)CCC(F)(F)F)ccc2O[C@@H](C)CCCCO[C@H]1CN(C)Cc1ccc(C(F)(F)F)cc1	none (no result: NRP1-CendR mod, N-glyco inh, DNA FID counter)
COC(=O)C1CC23C=CCN4CCC5(c6ccccc6NC15C2C)C43 (configuration not stated)	miR122 inh 148
COc1ccc(C(=S)N2CCOCC2)cc1OC(=O)c1cc([N+](=O)[O-])c(C)c([N+](=O)[O-])c1	NRP1-CendR mod 28 (no result: RAD52 inh)
C=CCN(CC=C)C(=O)C1CC(=O)N(c2ccc(Br)cc2)C1 (configuration not stated)	NRP1-CendR mod 30 (no result: RAD52 inh)
COc1ccc(C(=O)Nc2ccc3c(c2)C(=O)N(C)C[C@@H](OC)[C@H](C)CN(C)[C@@H](C)CO3)cc1	none (no result: NRP1-CendR mod, N-glyco inh, DNA FID counter, miR122 inh)
CCC(=O)N1[C@@H]2c3cccc(=O)n3C[C@H]1[C@H](CO)[C@H]2C(=O)NC1Cc2ccccc2C1	none (no result: NRP1-CendR mod, N-glyco inh, DNA FID counter, miR122 inh, RAD54 branch)
C#CCOCCOCCOCCNc1nc(N2CCN(C(=O)[C@H](Cc3cc4ccccc4[nH]3)n3cc([C@@H](N)C(C)CC)nn3)CC2)nc(N2CCN(C(=O)[C@H](CCCCN)n3cc([C@@H](N)CO)nn3)CC2)n1 (some centres not stated)	DNA FID counter 55 (no result: NRP1-CendR mod, N-glyco inh, RAD52 inh, miR122 inh, RAD54 branch)
Cc1nnc2n1NC(c1ccc(Cl)cc1)C(C(=O)N1CCC(C)CC1)S2 (configuration not stated)	NRP1-CendR mod 23 (no result: miR122 inh)
CC(C)(C)[C@H]1COC(=O)[C@H](NC(=O)OCC2c3ccccc3-c3ccccc32)C/C=C\C[C@@H](CC(=O)N[C@@H](CO)Cc2ccccc2)C(=O)N1	NRP1-CendR mod 19 (no result: DNA FID counter)
O=C(Nc1cccc(NC(=O)c2cccs2)c1)c1ccc([N+](=O)[O-])o1	N-glyco inh 59.3
CO[C@@H]1CN(C)C(=O)c2cc(NC(=O)c3ccc(-c4ccccc4)cc3)ccc2OC[C@@H](C)NC[C@@H]1C	none (no result: NRP1-CendR mod, N-glyco inh, DNA FID counter, miR122 inh)
CCCC(=O)Nc1ccc2c(c1)C(=O)N(C)[C@@H]1CC[C@H](CC(=O)NCc3ccccc3F)O[C@H]1CO2	none (no result: NRP1-CendR mod, N-glyco inh, RAD52 inh, DNA FID counter)
CNC(=O)C(C)Sc1ccc(S(=O)(=O)N2CCOCC2)cn1 (configuration not stated)	NRP1-CendR mod 21.5 (no result: DNA FID counter)
COc1cccc(/C=C/C(=O)OCC(=O)c2ccc(Br)cc2)c1	NRP1-CendR mod 18 (no result: DNA FID counter)
CNc1ccccc1	none (no result: DNA FID counter)
CC(OC(=O)C1CCCC1)C(=O)Nc1ncc(Cl)cc1Cl (configuration not stated)	NRP1-CendR mod 22 (no result: DNA FID counter)
CC(=O)N(C)C[C@@H]1Oc2ncc(/C=C/c3ccccc3)cc2C(=O)N([C@H](C)CO)C[C@H]1C	none (no result: NRP1-CendR mod, N-glyco inh, DNA FID counter)
C[C@@H]1CN(S(=O)(=O)C(C)(C)C)[C@@H](CCO)/C1=C\c1ccccc1	none (no result: DNA FID counter)
CC(C)(C)OC(=O)C[C@H]1C/C=C\C[C@@H](CC(=O)N[C@@H](CO)Cc2ccccc2)C(=O)NCCOC1=O	NRP1-CendR mod 36 (no result: DNA FID counter)
CCOc1ccc2nc(NCCNC(=S)NCCCN(C)C)c(C#N)cc2c1	DNA FID counter 42 (no result: miR122 inh, RAD54 branch)
Cc1ccc(C(=O)N/N=C\c2cccnc2)s1	none (no result: miR122 inh)
CCOC(=O)[C@H]1[C@H]2COc3ccccc3[C@@H]2N2C(=O)c3cc(Cl)ccc3NC(=O)[C@@]12C	NRP1-CendR mod 23 (no result: DNA FID counter)
